The source of these data is PubChem BioAssay AID2590 (National Center for Advancing Translational Sciences (NCATS), 2010).

“And” between values parts separate entries of the source, which are not always exact repeats. Identical values can stand only once. Records with an inconclusive call do not appear. Unmarked numbers belong to inactive results. The source made the active and inactive calls. The call rests on the fitted dose curve; in most records, active means well fitted curve in the direction sought with a large enough effect; inconclusive means small, poorly fitted or top-dose-only effect, or another doubt; inactive means no such curve, though single readings can be large or run the other way.
Potency means the concentration at half of the fitted maximal effect.

The target in this assay is Lysosomal acid glucosylceramidase (Homo sapiens) (UniProt P04062). In words: qHTS Assay for Inhibitors and Activators of N370S glucocerebrosidase as a Potential Chaperone Treatment of Gaucher Disease: Primary Screen Confirmation.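 On Potency: enzyme source is Gaucher patient spleen homogenate not purified recombinant protein.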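 On activity change, negative = inhibition: 0% = enzyme with DMSO and -100% = no enzyme basal signal.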 The settings on record: N370S glucocerebrosidase enzyme activity, fluorogenic substrate; series mostly up to 54 µM; activity change, negative = inhibition: at the top concentration. Summed up: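 Patient-spleen homogenate carrying N370S GC (27 ug) in pH 5.0 citrate buffer with 0.01% Tween-20, 1 mM 4-methylumbelliferyl-beta-glucoside, 40 min at 37C; fluorescence 365/440 nm after NaOH/glycine stop; AC50 from Hill fits.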
Sequence of Lysosomal acid glucosylceramidase (Homo sapiens) (P04062 whole entry N409S): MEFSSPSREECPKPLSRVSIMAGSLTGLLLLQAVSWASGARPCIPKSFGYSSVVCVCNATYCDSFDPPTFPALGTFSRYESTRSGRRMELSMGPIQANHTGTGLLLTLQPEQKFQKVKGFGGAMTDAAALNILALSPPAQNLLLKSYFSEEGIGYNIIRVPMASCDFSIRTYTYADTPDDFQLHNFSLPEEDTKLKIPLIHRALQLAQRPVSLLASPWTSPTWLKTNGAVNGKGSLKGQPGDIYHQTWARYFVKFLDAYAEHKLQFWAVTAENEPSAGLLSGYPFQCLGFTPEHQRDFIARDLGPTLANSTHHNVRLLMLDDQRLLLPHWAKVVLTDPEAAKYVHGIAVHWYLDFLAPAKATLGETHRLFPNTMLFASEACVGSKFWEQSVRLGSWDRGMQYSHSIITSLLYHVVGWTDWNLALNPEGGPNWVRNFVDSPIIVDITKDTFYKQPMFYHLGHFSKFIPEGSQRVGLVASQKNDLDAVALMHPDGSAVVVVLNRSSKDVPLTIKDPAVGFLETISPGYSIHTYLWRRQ
`S=C(NCCCc1cnc[nH]1)NCCCN(Cc1ccc(Cl)cc1)c1ncc(Br)cn1`: the Potency was 1.79 µM (active).

For the compound `Cc1cc(C)n2ncc(C(=O)Nc3cccc(O)c3)c2n1`, the “activity change, negative = inhibition” value is -2.41%.

Consider `CCN1CCN(C(=O)CCN(CC(C)C)c2nc(-c3cccs3)nc3ccccc23)CC1`, for which the Potency is 20.2 µM (active).

As for `CC(C)(C)c1ccc(S(=O)(=O)N2CCN(c3nc(-c4cccs4)nc4ccccc34)CC2)cc1`, the Potency is 1.3 µM (active) and 1.46 µM (active).

On to `CCC(=O)OCCNc1nc(-c2ccccc2)nc2ccccc12`, for which the Potency is 16 µM (active).

In the case of `CCCCN(CCCN)c1ccc(Br)cn1`, the “activity change, negative = inhibition” value is -10.7%.

For the compound `O=[N+]([O-])c1ccccc1S(=O)(=O)N1CCN(c2nc(-c3cccs3)nc3ccccc23)CC1`, the Potency is 0.73 µM (active).

As to `S=C(NCCCc1cnc[nH]1)NCCCN(CCc1ccc(Cl)cc1)c1ccc(Br)cn1`, the Potency is 1.79 µM (active).

For the compound `Cc1ccccc1S(=O)(=O)N1CCN(c2nc(-c3cccs3)nc3ccccc23)CC1`, the Potency is 2.53 µM (active).

For `Cc1ccc(S(=O)(=O)N2CCN(c3nc(-c4cccs4)nc4c3ncn4COC(=O)C(C)(C)C)CC2)cc1`, the “activity change, negative = inhibition” value is -14.4%.

With `S=C(NCCCc1cnc[nH]1)NCCCN(Cc1ccccc1)c1ccc(Br)cn1`, the Potency is 5.79 µM (active).

For the compound `CC(C)OCCCNc1nc(-c2ccccc2)nc2ccccc12`, the Potency was 4.01 µM (active).

In the case of `O=S(=O)(c1ccc(Cl)cc1)N1CCN(c2nc(Nc3cc(Cl)ccc3O)nc3ccccc23)CC1`, the Potency was 2.59 µM (active).

Consider `Cc1cc(C)cc(N(CC(=O)NC2CCC(C)CC2)S(=O)(=O)c2c(C)[nH]c(=O)[nH]c2=O)c1` (centres undefined), for which the Potency is 2.51 µM (active).

Turning to `CCCCNC(=S)NCCCc1cnc[nH]1`, the “activity change, negative = inhibition” value was -23.1%.

Regarding `C#CCOCCOCCOCCNc1nc(N2CCN(C(=O)CCCCCCCCCCNC(=O)[C@H](CO)n3cc(CCCSC)nn3)CC2)nc(N2CCN(C(=O)CCCCCCCCCCNC(=O)[C@H](CCCN=C(N)N)n3cc(C[C@@H](C)CC)nn3)CC2)n1`, the Potency was 6.51 µM (active).

For `O=S(=O)(c1ccc(C(F)(F)F)cc1)N1CCN(c2nc(-c3cccs3)nc3ccccc23)CC1`, the Potency is 2.53 µM (active).

For `O=S(=O)(c1cccs1)N1CCN(c2nc(-c3cccs3)nc3ccccc23)CC1`, the Potency is 0.819 µM (active).

Consider `Cc1cc(C)cc(N(CC(=O)NC2CCCCCC2)S(=O)(=O)c2c(C)[nH]c(=O)[nH]c2=O)c1`, for which the Potency is 1.12 µM (active).

In the case of `O=S(=O)(c1cccc(C(F)(F)F)c1)N1CCN(c2nc(-c3cccs3)nc3ccccc23)CC1`, the Potency is 6.35 µM (active).

In the case of `Cc1ccc(S(=O)(=O)N2CCN(c3nc(-c4ccco4)nc4ccccc34)CC2)cc1`, the Potency was 1.01 µM (active).

Take `O=S(=O)(c1ccc2c(c1)OCCO2)N1CCN(c2nc(-c3ccccc3)nc3ccccc23)CC1`: the Potency is 3.2 µM (active).

Turning to `O=S(=O)(c1ccc2ncsc2c1)N1CCN(c2nc(-c3cccs3)nc3ccccc23)CC1`, the Potency is 0.366 µM (active).

As to `O=S(=O)(c1cccc(F)c1)N1CCN(c2nc(-c3cccs3)nc3ccccc23)CC1`, the Potency is 1.01 µM (active).

Turning to `Cc1cc2[nH]c(=O)c(=O)[nH]c2cc1S(=O)(=O)N1CCN(c2cccc(C)c2C)CC1`, the Potency is 4.11 µM (active).

With `O=S(=O)(c1ccc2ccccc2c1)N1CCN(c2nc(-c3ccccc3)nc3ccccc23)CC1`, the Potency is 4.61 µM (active).

For the compound `O=S(=O)(c1ccccc1)N1CCN(c2nccc(-c3cccs3)n2)CC1`, the “activity change, negative = inhibition” value was -3.77%.

For the compound `Cc1ccc(S(=O)(=O)N2CCN(c3nc(-c4ccc(CN5CCNCC5)s4)nc4ccccc34)CC2)cc1`, the Potency was 12.7 µM (active).

On to `S=C(NCCCc1cnc[nH]1)NCCCN(Cc1ccc(Cl)cc1)c1cc(-c2ccccc2)ccn1`, for which the Potency was 5.66 µM (active).
